Among the data in PubChem BioAssay (EPA / NIEHS) are outcome and AC50 values, retold here.

Experiment [1] can be described thus: APR_HepG2_CellCycleArrest_24hr: Apredica 24-hour HepG2 Assay for Cell Cycle Arrest (AID 2282905).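 Also: cell cycle arrest scored as ratio of 2N to 4N nuclear DNA content.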 Conditions: imaging, actives raise or lower the signal. An outline of the steps: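 After 24 h exposure at 0.39–200 uM in 0.5% DMSO, fixed cells received Hoechst 33342 staining. Imaging quantified per-nucleus DNA content; gain or loss fitted against DMSO controls.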

Experiment [2] is described as follows: APR_HepG2_NuclearSize_24hr: Apredica 24-hour HepG2 Assay for Nuclear Size (AID 2282907). Conditions: high-content imaging, actives raise or lower the signal. The gist of the method:
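Nuclear size from Hoechst 33342-stained, formaldehyde-fixed HepG2 nuclei imaged by high-content microscopy, after 24 h dosing at ten concentrations from 0.39 to 200 uM in 0.5% DMSO; gain or loss relative to DMSO baseline.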

A short description of experiment [3]: APR_HepG2_CellLoss_24hr: Apredica 24-hour HepG2 Assay for Cell Loss (AID 2282908).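 As to AC50: fit in both directions so a hit may be cell loss or gain.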 Conditions: high-content imaging. An outline of the steps:
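Nuclei stained with Hoechst 33342 after formaldehyde fixation (3.7%) were imaged at 20x to count cells. Exposure lasted 24 hr, at ten concentrations from 0.39 to 200 uM in duplicate, with 0.5% v/v DMSO. Fit bidirectional, relative to DMSO.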

A short description of experiment [4]: APR_HepG2_MicrotubuleCSK_24hr: Apredica 24-hour HepG2 Assay for Microtubule CSK Stabilty (AID 2282909). Conditions: HepG2 microtubule cytoskeleton imaging, actives raise or lower the signal. An outline of the steps:
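Fixed HepG2 cells were stained for alpha-tubulin and imaged after 24 hr exposure to ten concentrations spanning 0.39–200 uM in 0.5% DMSO. Signal change was fitted in both directions relative to DMSO; taxol was the positive control.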

Experiment [5] can be described thus: APR_HepG2_MitoticArrest_24hr: Apredica 24-hour HepG2 Assay for Mitotic Arrest (AID 2282910). Conditions: high-content imaging, actives raise or lower the signal. An outline of the steps: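 HepG2, 24 hr dosing, 0.39–200 uM, 0.5% DMSO final. Formaldehyde-fixed, Triton-permeabilised, anti-phospho-histone H3 plus Hoechst. ArrayScan imaging at 20x; bidirectional fit vs DMSO baseline.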

Experiment [6] is described as follows: APR_HepG2_MitoMembPot_24hr: Apredica 24-hour HepG2 Assay for Mitochondrial Membrane Potential (AID 2282911). The note with it: imaging, actives raise or lower the signal. The gist of the method:
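Mitochondrial dye uptake (MitoTracker Red CMXRos, 250 nM, 30 min pre-fixation) in HepG2 after 24 hr compound exposure, 0.39–200 uM; ArrayScan images at 20x, activity fitted in both directions relative to DMSO.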

A short description of experiment [7]: APR_HepG2_MitoMass_24hr: Apredica 24-hour HepG2 Assay for Mitochondrial Mass (AID 2282912). Conditions: high-content imaging, actives raise or lower the signal. An outline of the steps: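 Endpoint is MitoTracker Red CMXRos (250 nM, 30 min, pre-fixation) intensity from 20x high-content imaging, nuclei located by Hoechst. Human HepG2 cells received ten concentrations from 0.39 to 200 uM in 0.5% DMSO for 24 hr, duplicate wells. Bidirectional fit relative to DMSO.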

The nature of experiment [8]: APR_HepG2_p53Act_24hr: Apredica 24-hour HepG2 Assay for p53 Activation (AID 2282913).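 Also: p53 protein immunofluorescence averaged per cell in HepG2 with Hoechst nuclei.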 The note with it: high-content imaging, actives raise or lower the signal. The gist of the method: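 Following 24 hr dosing of HepG2 at 0.39–200 uM, the cells undergo formaldehyde fixation, Triton permeabilization and multiplexed antibody labeling that includes p53 (Cy5). Signal from the imaging is referenced to DMSO solvent controls.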

Experiment [9] in a line: APR_HepG2_CellCycleArrest_72hr: Apredica 72-hour HepG2 Assay for Cell Cycle Arrest (AID 2282914). The note with it: high-content imaging, actives raise or lower the signal. An outline of the steps:
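Using multiplexed high-content imaging, HepG2 nuclei stained with Hoechst 33342 (2 ug/mL) were analysed for DNA content after fixation and permeabilization. Treatment lasted 72 hr across 0.39–200 uM in duplicate with final DMSO 0.5% v/v; DMSO served as negative control.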

The nature of experiment [10]: APR_HepG2_CellLoss_72hr: Apredica 72-hour HepG2 Assay for Cell Loss (AID 2282915). Conditions: high-content imaging. The gist of the method: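 HepG2 cells exposed 72 h to compound at 0.39–200 uM (10 concentrations, duplicate) in 0.5% DMSO. Fixed with 3.7% formaldehyde and Hoechst 33342-stained. Imaged at 20x; nuclear count gives cell number, fitted bidirectionally versus DMSO.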

Active and inactive are the calls of the source. The calls were made as follows: active = hit-call score of the fitted dose curve at least 0.9, where 1 is the maximum; inactive = score below 0.9.

Consider `CC(C)(C)c1ccccc1`, for which the compound was classed as inactive in experiment [1], in experiment [2], in [3], in experiment [4], in experiment [5] and in experiment [6]. In addition, the outcome in experiment [7], in [8], in experiment [9] and in experiment [10] was inactive.

For the compound `CN(C)CCCN(C)CCCN(C)C`, the call in experiment [1], in experiment [2], in experiment [3], in experiment [4], in experiment [5] and in experiment [6] was inactive. In addition, the outcome in experiment [7], in [8], in experiment [9] and in experiment [10] was inactive.

`O=C1c2c(O)cccc2Cc2cccc(O)c21`: the compound was called inactive in experiment [1], in [2], in experiment [3], in experiment [4], in experiment [5] and in experiment [7]. For the same compound, the outcome in [8], in experiment [9] and in [10] was inactive. Moreover, in experiment [6], the AC50 is 11.1 µM (active).

Consider `CCOCCOCCO`, for which the compound was classed as inactive in experiment [1], in [2], in experiment [3], in experiment [4], in experiment [5] and in experiment [6]. Further, the result in experiment [7], in experiment [8], in [9] and in experiment [10] was inactive.

Regarding `Cc1cc(Cc2ccc(N)c(C)c2)ccc1N`, the AC50 in experiment [1] was 35.1 µM (active); in [9], 103 µM (active); in experiment [10], 77.8 µM (active). Moreover, the compound was classed as inactive in experiment [2], in experiment [3], in experiment [4], in [5], in experiment [6] and in experiment [7]. Also, the call in experiment [8] was inactive.

Regarding `O=C(O)c1[nH]n(-c2ccc(S(=O)(=O)O)cc2)c(=O)c1N=Nc1ccc(S(=O)(=O)O)cc1`, the compound was called inactive in experiment [1], in [2], in experiment [3], in experiment [4], in experiment [5] and in experiment [6]. In addition, the call in [7], in experiment [8], in [9] and in experiment [10] was inactive.

With `COC(=O)CCCC(=O)OC`, the result in [1], in [2], in [3], in [4], in experiment [5] and in [6] was inactive. Moreover, the call in experiment [7], in experiment [8], in experiment [9] and in experiment [10] was inactive.

For `C=CCc1ccc(OC)c(OC)c1`, the call in experiment [1], in experiment [2], in experiment [3], in experiment [4], in experiment [5] and in experiment [6] was inactive. Besides, the outcome in [7], in experiment [8], in experiment [9] and in experiment [10] was inactive.

As for `CCc1cc(C2=C(C(=O)O)N(c3ccccc3C(F)(F)F)S(=O)(=O)c3ccccc32)cc2c1OCO2`, the compound was classed as inactive in experiment [1], in [2], in experiment [3], in experiment [4], in experiment [5] and in experiment [6]. Besides, the call in experiment [7], in experiment [8] and in [9] was inactive. Besides, the AC50 in experiment [10] is 95.5 µM (active).

In the case of `Oc1ccc(O)cc1`, the call in [1], in [2], in experiment [3], in [4], in experiment [5] and in [6] was inactive. Also, the AC50 was 51.4 µM (active) in experiment [7], 19 µM (active) in experiment [8], 100 µM (active) in experiment [9] and 71.7 µM (active) in experiment [10].

Consider `O=[Si]=O`, for which the result in experiment [1], in experiment [2], in experiment [3], in experiment [4], in experiment [5] and in experiment [6] was inactive. In addition, the outcome in experiment [7], in experiment [8] and in experiment [9] was inactive. For the same compound, the AC50 in experiment [10] was 61.4 µM (active).

As for `CCC(C)N(C)C(=O)c1cc2ccccc2c(-c2ccccc2Cl)n1` (stereo not given), the compound was called inactive in experiment [1], in experiment [2], in [4], in experiment [6] and in experiment [9]. Besides, the AC50 in [3] is 64.9 µM (active); in experiment [5], 66.8 µM (active); in [7] it was 82.4 µM (active); in experiment [8] it was 66.9 µM (active); in [10] it was 73.1 µM (active).

For the compound `NC(=Nc1ccccc1)Nc1ccccc1`, the AC50 in [1] was 8.86 µM (active); in [5], 21.7 µM (active); in experiment [10], 18.1 µM (active). Further, the outcome in experiment [2], in experiment [3], in experiment [4], in experiment [6], in [7] and in experiment [8] was inactive. Besides, the outcome in experiment [9] was inactive.

Regarding `CO[C@@H]1COCC[C@@H]1N[C@@H]1CC[C@@](C(=O)N2CCc3ncc(C(F)(F)F)cc3C2)(C(C)C)C1`, the compound was classed as inactive in experiment [1], in experiment [2], in experiment [3], in [4], in experiment [5] and in experiment [6]. Moreover, the result in [7], in [8], in [9] and in [10] was inactive.

On to `OCC(CO)n1cnc(-c2ccc(F)cc2)c1-c1ccnc(Oc2ccccc2)n1`, for which the result in [1], in experiment [2], in experiment [3], in [4], in [5] and in experiment [6] was inactive. Also, the call in experiment [7], in experiment [8], in [9] and in experiment [10] was inactive.

Turning to `COc1ccc(OC(F)(F)F)cc1CN[C@H]1CCCN[C@H]1c1ccccc1`, the AC50 in experiment [1] was 29.2 µM (active); in [2], 33.4 µM (active); in experiment [3], 45.8 µM (active); in [5], 39.5 µM (active); in experiment [7], 66.7 µM (active); in experiment [8], 24.9 µM (active). Further, the AC50 in [10] is 27.5 µM (active). For the same compound, the compound was classed as inactive in [4], in experiment [6] and in experiment [9].

Turning to `O=C(O)CN(CC(=O)O)CC(=O)O`, the result in experiment [1], in [2], in experiment [3], in experiment [4], in experiment [5] and in [6] was inactive. Also, the outcome in experiment [7], in [8], in experiment [9] and in experiment [10] was inactive.

Take `Nc1nc(Cl)nc2c1ncn2[C@H]1C[C@H](O)[C@@H](CO)O1`: the compound was called inactive in [1], in experiment [4], in experiment [5] and in experiment [6]. Also, the AC50 in [2] was 0.0451 µM (active); in [3] it was 0.0403 µM (active); in experiment [7], 0.243 µM (active); in experiment [8], 0.208 µM (active); in experiment [9] it was 0.0388 µM (active); in [10], 0.162 µM (active).

Take `CC(=O)S[C@H](C(=O)N[C@H]1Cc2ccccc2[C@H]2CCC[C@@H](C(=O)O)N2C1=O)C(C)C`: the result in [1], in experiment [2], in experiment [3], in experiment [4], in experiment [5] and in experiment [6] was inactive. Besides, the outcome in experiment [7], in experiment [8], in experiment [9] and in experiment [10] was inactive.

In the case of `NCCOCCOCCN`, the AC50 in [1] was 0.998 µM (active); in experiment [3] it was 92.3 µM (active); in experiment [4] it was 170 µM (active); in experiment [5], 14.3 µM (active); in experiment [6], 107 µM (active); in [7], 45.3 µM (active). Moreover, the AC50 in experiment [8] is 83.7 µM (active); in experiment [9], 18.6 µM (active); in experiment [10], 16.6 µM (active). In [2], the result was inactive.
